According to PubChem BioAssay (NCATS):
Results filed as inconclusive are left out. Activity calls are given as the source filed them. Unless noted, calls come from the whole dose curve; as a rule, active = well fitted curve in the direction sought with a large enough effect; inconclusive = small, poorly fitted or top-dose-only effect, or another doubt; inactive = no such curve, though single readings can be large; an effect the other way counts as inactive or inconclusive.

Key:
[1] = Cell Viability - Jurkat (AID 426;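 active = dose-dependent loss of cell ATP signal giving a full or clear fitted curve, ranked by lower potency value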;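 note: potency is the fitted concentration of half-maximal effect; cells exposed to compound for 40 hours at 37 °C before ATP read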); details: qHTS
How it was run: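 Cytotoxicity was scored as loss of cellular ATP, measured by luciferase-based luminescence, in Jurkat clone E6-1 cells after 40 h compound treatment; tamoxifen and doxorubicin served as positive controls.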

[2] = biological target: Mitogen-activated protein kinase 10 (Mus musculus) (UniProt Q61831); assay: JNK3 AlphaScreen Assay (AID 530; active = well fitted curve in either direction with a large enough effect, not every such curve was filed as active;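 note: kinase came from lysate of stimulated human HepG2 cells; signal reports phosphorylation of biotinylated GST-cJun 1-79 at Ser73 with 10 µM ATP; % is set by controls: 0 for no effect and ±100 for the full control effect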); details: JNK3 lysate, c-Jun phosphorylation; series mostly up to 57.1 µM
How it was run: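 HepG2 lysate (IL-1b/TNFa pre-activated) + biotin-GST-cJun 1-79 + anti-pSer73 cJun; cpd titration, 15 min RT; ATP 10 uM start; Tris pH 7.6, MgCl2, DTT, vanadate; beads in EDTA buffer; AlphaScreen.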

[3] = Cell Viability - N2a (AID 540); details: N2a mouse neuroblastoma cell viability; activity change, negative = cytotoxicity: at 92.2 µM (top of the series);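 note: cells exposed to compound for 40 h at 37 °C; plate controls were DMSO alone for no effect and tamoxifen control for full effect; nearly all actives have a fitted effect of over 45% in size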
How it was run: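 In this qHTS cytotoxicity screen, ATP-dependent luciferase luminescence reports viable N2a cells after a 40 hr compound exposure in complete culture medium. Potencies are AC50 values from standard Hill equation fits.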

[4] = Cell Viability - NIH 3T3 (AID 541); details: NIH 3T3 cell viability, qHTS; activity change, negative = cytotoxicity: at 92.2 µM (top of the series);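 note: cells exposed to compound for 40 hours; plate controls were DMSO alone for no effect and tamoxifen positive control for full effect; nearly all actives have a fitted effect of over 25% in size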
How it was run: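 In this cytotoxicity screen, acute toxicity is scored as an ATP drop measured by CellTiter-Glo in NIH 3T3 fibroblasts following a 40 hr, 37 °C incubation with compound.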

[5] = Cell Viability - HUV-EC-C (AID 542); details: HUV-EC-C endothelial cell viability, qHTS; series mostly up to 92.2 µM;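 note: cells exposed to compound for 40 hours; % is set by controls: 0 for no effect and ±100 for the full control effect; nearly all actives have a fitted effect of over 35% in size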
How it was run: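 Concentration-dependent ATP loss in HUV-EC-C cells is the measure. Exposure lasts 40 hr at 37 °C; luminescence follows CellTiter-Glo addition, and Hill fits give AC50.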

[6] = Cell Viability - H-4-II-E (AID 543); details: H-4-II-E rat hepatoma viability; series mostly up to 92.2 µM;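 note: cells exposed to compound for 40 hours; % is set by controls: 0 for no effect and ±100 for the full control effect; nearly all actives have a fitted effect of over 35% in size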
How it was run: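 AC50 from Hill-modelled qHTS concentration-response curves. H-4-II-E rat hepatoma cells in complete medium, 40 hr exposure at 37 °C, viability by CellTiter-Glo ATP luminescence.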

[7] = Cell Viability - SH-SY5Y (AID 544); details: SH-SY5Y neuroblastoma cell viability; viability change, negative = cytotoxic: at 92.2 µM (top of the series);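 note: cells exposed to compound for 40 hours; nearly all actives have a fitted effect of over 55% in size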
How it was run: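 Quantitative HTS in SH-SY5Y neuroblastoma cells, 40 hr treatment at 37 °C, ATP content by luciferase luminescence; AC50 from Hill fits.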

[8] = Cell Viability - Renal Proximal Tubule (AID 545); details: renal proximal tubule cells viability; series mostly up to 91.7 µM;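 note: cells exposed to compound for 40 hours; nearly all actives have a fitted effect of over 40% in size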
How it was run: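 Cytotoxicity is scored as a concentration-dependent drop in cellular ATP in primary rat renal proximal tubule cells exposed for 40 hr. AC50 derives from Hill modelling.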

[9] = Cell Viability - Mesenchymal (AID 546); details: mesenchymal cells viability, qHTS; series mostly up to 91.7 µM;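 note: cells exposed to compound for 40 hours before reading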
How it was run: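 Human renal mesenchymal cells (glomerulus-derived), 1000 cells/well, 5 hr 37 °C pre-incubation; compound 40 hr, 37 °C; CellTiter-Glo, 20 min RT; luminescence; AC50 via Hill equation.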

[10] = Cellular Toxicity (caspase-3) HepG2 (AID 654); details: HepG2 caspase-3 activation, luminescence, 0% = DMSO only, 100% = tamoxifen; series mostly up to 92.2 µM;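 note: cells exposed to compound for 16 hours before reading; 0% = DMSO alone and 100% = caspase signal from 100 µM tamoxifen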
How it was run: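 Concentration-response AC50 values reflect caspase-3/7 induction in HepG2 cells after 16 hours of compound exposure, quantified by luminescence from liberated aminoluciferin and referenced to 100 uM tamoxifen as full stimulation.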

[11] = Cellular Toxicity (caspase-3) HUV-EC-C (AID 656); details: HUV-EC-C cells, caspase-3 activation (apoptosis), vehicle = 0, 100 µM tamoxifen = 100%; series mostly up to 92.2 µM
How it was run: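 Read-out: luminescence proportional to caspase 3/7 activity, measured 20 min after adding Caspase-Glo 3/7 reagent. Cells (HUV-EC-C) had received compound for 16 hr at 37°C. Increases relative to DMSO and 100 uM tamoxifen gave concentration-response AC50 values.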

[12] = Cellular Toxicity (caspase-3) SHSY5Y (AID 657); details: SH-SY5Y caspase-3 activation, DMSO zero, 10 µM staurosporine = 100%; series mostly up to 91.7 µM
How it was run: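 Cells plated and incubated 5 h at 37 °C, dosed over a concentration range, incubated 16 h, then given Caspase-Glo 3/7 reagent for 1 h at room temperature before luminescence reading. Staurosporine (10 uM) defined full stimulation.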

[13] = Cellular Toxicity (caspase-3) BJ (AID 658); details: BJ fibroblasts, luminescence, normalized: DMSO 0%, staurosporine 100%; series mostly up to 91.7 µM
How it was run: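 qHTS, BJ fibroblasts, 1000 cells/well; 5 hr preincubation, 16 hr compound, 37 °C; Caspase-Glo 3/7 reagent, 1 hr RT; luminescence. DMSO = 0%, 10 uM staurosporine = 100%. Hill-equation AC50.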

[14] = Cellular Toxicity (caspase-3) MRC-5 (AID 659); details: MRC-5 cells, luminescence, normalized: DMSO 0%, 10 µM staurosporine 100%; series mostly up to 91.7 µM
How it was run: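 MRC-5 fibroblasts, 1500/well; 16 h cpd, 37 °C; Caspase-Glo 3/7, 1 h RT; lumi read. Norm: DMSO = 0%, 10 uM staurosporine = 100%. Hill-fit AC50 from qHTS conc-response.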

[15] = Cellular Toxicity (caspase-3) Mesangial (AID 660); details: mesangial cells, normalized: DMSO 0%, 100 µM tamoxifen 100%; series mostly up to 91.7 µM;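 note: cells exposed to compound for 16 h before the caspase read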
How it was run: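 AC50 values come from Hill-equation fits of caspase 3/7 activation, measured as Caspase-Glo luminescence in human glomerular mesangial cells exposed to compound for 16 h at 37 °C; 100% set by 100 uM tamoxifen.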

[16] = Cellular Toxicity (caspase-3) SK-N-SH (AID 661); details: SK-N-SH caspase-3 activation, qHTS; series mostly up to 91.7 µM
How it was run: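 Apoptosis readout in SK-N-SH neuroblastoma: Caspase-Glo 3/7 luminescence following 16 hr treatment in complete culture medium. Normalization used DMSO and 10 uM staurosporine controls.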

[17] = Cellular Toxicity (caspase-3) H-4-II-E (AID 663); details: H-4-II-E rat hepatoma; Potency: caspase-3 activation; series mostly up to 92.2 µM;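 note: cells exposed to compound for 16 hr before readout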
How it was run: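 H-4-II-E rat hepatoma, 1500 cells/well, 5 hr settle at 37 °C; compound 16 hr, 37 °C, complete medium; Caspase-Glo 3/7, 20 min RT; luminescence. DMSO = 0%, 100 uM tamoxifen = 100%; Hill-equation AC50.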

[C-]1=CC=CC1.[C-]1=CC=CC1.[Cl-].[Cl-].[Ti+4]
inactive: Potency [2] | Potency [3] | Potency [5] | Potency [6] | outcome [8] | Potency [9] | outcome [10] | outcome [11] | outcome [12] | outcome [13] | outcome [14] | outcome [15] | Potency [16] | Potency [17]
active: Potency [1] 55.7 µM | activity change, negative = cytotoxicity [4] -86.5% | viability change, negative = cytotoxic [7] -81.6%
